Drawing on PubChem BioAssay (NCI), this text covers growth inhibition for 21 compounds.

About 79,000 compounds went through this panel and 15% of them were active in at least one assay; those are over-represented in the sample as a whole. Values without a mark were called inactive. The source made the active and inactive calls. No stated cut-off is given here; in the data, active means growth inhibition above about 70%; inactive means the rest.

A short description of assay [1]: NCI Yeast Anticancer Drug Screen. Data for the rad50 strain (AID 155).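 Further: 0% = growth of vehicle-only cultures of the same strain.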 The settings on record: S. cerevisiae rad50 strain growth inhibition; at 50.0 µM; stronger effect = higher value. The essentials:
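Yeast carrying a defined DNA repair defect were exposed to test compounds, and growth was compared with vehicle-treated controls to give percent inhibition.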

A short description of assay [2]: NCI Yeast Anticancer Drug Screen. Data for the mec2-1 strain (AID 157). The conditions noted are these: S. cerevisiae mec2-1 strain, at 50.0 µM, stronger effect = higher value. Summed up:
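Cells of the genetically defined mec2-1 yeast strain are incubated with test compound. Inhibition of growth is calculated against vehicle-treated controls.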

The nature of assay [3]: NCI Yeast Anticancer Drug Screen. Data for the sgs1 mgt1 strain (AID 161).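 Further: 0% = growth of cultures given vehicle only.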 The settings on record: S. cerevisiae sgs1 mgt1 strain, at 50.0 µM, stronger effect = higher value. Summed up: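 Read-out: growth inhibition vs vehicle controls. Cells: mutant yeast strain deficient in DNA damage repair.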
The nature of assay [4]: NCI Yeast Anticancer Drug Screen. Data for the cln2 rad14 strain (AID 165).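 Further: 0% = growth equal to vehicle treated cultures.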 The conditions noted are these: S. cerevisiae cln2 rad14 strain, at 50.0 µM, stronger effect = higher value. Summed up: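 The screen exposed genetically defined yeast (cln2 rad14) to test compounds and scored growth inhibition relative to vehicle-treated controls.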
Assay [5] can be described thus: NCI Yeast Anticancer Drug Screen. Data for the bub3 strain (AID 167). The settings on record: S. cerevisiae bub3 mutant strain, at 50.0 µM, stronger effect = higher value. The essentials: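 Compounds were applied to a genetically altered yeast strain carrying a cell-cycle control defect. Growth inhibition was scored against vehicle-treated controls.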
The nature of assay [6]: NCI Yeast Anticancer Drug Screen. Data for the mlh1 rad18 strain (AID 175). The settings on record: S. cerevisiae mlh1 rad18 strain growth inhibition; at 50.0 µM; stronger effect = higher value. The essentials: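 Compound-treated yeast growth, normalised to vehicle controls. Strain bears defined DNA repair mutations.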

As for `CC1(O)C=CC(=O)C=C1`, the growth inhibition in assay [1] was 0.05%; in assay [2], 6.75%; in assay [3] it was -15.2%; in assay [4], 1.95%; in assay [5], -24.1%; in assay [6] it was -7.6%.
With `COc1cc(/C=N/NC(=O)N/N=C/c2cc(OC)c(OC)c(OC)c2)cc(OC)c1OC`, the growth inhibition in assay [1] is -37.9%; in assay [2] it was -4.8%; in assay [3], -11.1%; in assay [4] it was 10.9%; in assay [5] it was 0.95%; in assay [6], 6.4%.
With `O=S1CCCO1` (stereo unspecified), the growth inhibition is -7.55% in assay [1]; -8.6% in assay [2]; -13.8% in assay [3]; -41.2% in assay [4]; 11% in assay [5]; 0.3% in assay [6].
In the case of `C=C1C(=O)O[C@@H]2C3=C(C)C(=O)C=C[C@]3(C)CC[C@@H]12`, the growth inhibition was 5.3% in assay [1]; 9.05% in assay [2]; 8.55% in assay [3]; 0.8% in assay [4]; 6.6% in assay [5]; -14.3% in assay [6].
`O=C(/C(=C/c1ccccc1)c1ccc(Cl)cc1)c1ccccc1`: the growth inhibition in assay [1] is 12.6%; in assay [2], 13.9%; in assay [3] it was 13.7%; in assay [4] it was -15.1%; in assay [5], 5.9%; in assay [6], -4%.
For `COc1ccc(/C(N=Nc2ccccc2)=N/N=C(N)N)cc1`, the growth inhibition in assay [1] was 24.3%; in assay [2], 6.35%; in assay [3], 12.1%; in assay [4], -2.6%; in assay [5] it was 36.9%; in assay [6], 8.2%.
For the compound `O=c1/c(=C/c2ccccc2O)sc2nc3ccccc3n12`, the growth inhibition in assay [1] was 9.65%; in assay [2] it was -42.2%; in assay [3], 18.9%; in assay [4] it was 15%; in assay [5], 10.4%; in assay [6], 20.9%.
For `COc1cc(C(=O)N2CCCCCCC2)cc(OC)c1OC`, the growth inhibition was -13.8% in assay [1]; 38.5% in assay [2]; 10.9% in assay [3]; -19.7% in assay [4]; 28.7% in assay [5]; -6.45% in assay [6].
Regarding `Cc1ccc(C(=O)Cc2ccccc2)cc1`, the growth inhibition in assay [1] was 8.05%; in assay [2], 6.15%; in assay [3], 4.85%; in assay [4], 1.25%; in assay [5], -1.85%; in assay [6] it was 1.05%.
As for `CCCCCCCCCC(=O)N(C)OC`, the growth inhibition is 6.1% in assay [1]; 4.3% in assay [2]; 7.05% in assay [3]; 1.3% in assay [4]; -4.6% in assay [5]; 18.1% in assay [6].
For `CC(=O)Nc1ccc2c(Br)ccc3c2c1CC3`, the growth inhibition was 0.8% in assay [1]; -1.55% in assay [2]; 4.3% in assay [3]; 0.6% in assay [4]; 6.6% in assay [5]; -4.45% in assay [6].
`O=P(OCCCl)(OCCCl)C(c1ccccc1)(c1ccccc1)c1ccccc1`: the growth inhibition was 63.4% in assay [1]; 35.7% in assay [2]; 72.6% (active) in assay [3]; 36.9% in assay [4]; 38.5% in assay [5]; 65.2% in assay [6].
Consider `O=C(N/N=C\c1ccc(Cl)cc1)Nc1ccc2ccccc2c1`, for which the growth inhibition in assay [1] was 2.9%; in assay [2], 11.1%; in assay [3] it was 4.35%; in assay [4], 12.9%; in assay [5], 20%; in assay [6] it was 29.1%.
Consider `C[C@@H](O)[C@H](NSc1ccccc1[N+](=O)[O-])C(=O)NCCc1nc(-c2nc(C(=O)NCCCBr)cs2)cs1`, for which the growth inhibition in assay [1] is -0.8%; in assay [2], 2.35%; in assay [3], -2.1%; in assay [4], -21.5%; in assay [5] it was 1.55%; in assay [6] it was 13%.
Regarding `Cc1cccc(C)c1NC(=S)N1CCC(CCCC2CCN(C(=S)Nc3c(C)cccc3C)CC2)CC1`, the growth inhibition was -12.8% in assay [1]; -18.6% in assay [2]; -1.65% in assay [3]; 15.7% in assay [4]; 4.8% in assay [5]; 12.2% in assay [6].
On to `O=C(CCCC(=O)Nc1ccccc1)Nc1ccccc1`, for which the growth inhibition in assay [1] was -9.35%; in assay [2], -6.9%; in assay [3], -1.55%; in assay [4], -35.2%; in assay [5] it was -14.1%; in assay [6] it was -15.7%.
In the case of `[O-]c1c2c(nn1-c1ccc(Cl)cc1)c1ccccc1c[n+]2Cc1ccccc1`, the growth inhibition is -6.1% in assay [1]; -20.6% in assay [2]; -11.2% in assay [3]; -2.5% in assay [4]; 11.4% in assay [5]; -16.2% in assay [6].
Consider `COc1cc(NC(C)CCCNC(C)C)c2nccc(C)c2c1` (stereo unspecified), for which the growth inhibition was 17.4% in assay [1]; 16.3% in assay [2]; 20.9% in assay [3]; 3.25% in assay [4]; 11.6% in assay [5]; 27.9% in assay [6].
As for `CC(C)N(Cc1ccccc1)C(=O)Nc1ccc(Cc2ccc(NC(=O)N(Cc3ccccc3)C(C)C)cc2)cc1`, the growth inhibition in assay [1] was -0.7%; in assay [2], -12.3%; in assay [3], 0.35%; in assay [4], 18.4%; in assay [5], -10.1%; in assay [6], -8.3%.
`COc1ccccc1/C=C/C(=O)c1sc(-c2cccnc2)nc1C`: the growth inhibition was 38.5% in assay [1]; 17.5% in assay [2]; 5.3% in assay [3]; 17.9% in assay [4]; 23.9% in assay [5]; 33.5% in assay [6].
As to `c1ccc(-c2nc3ccccc3nc2-c2ccc(Cc3ccc(-c4nc5ccccc5nc4-c4ccccc4)cc3)cc2)cc1`, the growth inhibition in assay [1] is 39.5%; in assay [2], 19.1%; in assay [3] it was 15.4%; in assay [4], 21.2%; in assay [5] it was -6.5%; in assay [6] it was 25.1%.
